Data taken from PubChem BioAssay AID720 (The Scripps Research Institute Molecular Screening Center, 2007).
Among all 97,000 compounds or so, about 140 (0.14%) were called active.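 The calls were made as follows: active = inhibition above the screen-wide mean inhibition plus 3 SD (cut at about 15% in these data); inactive = the rest.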 The sample as a whole holds a higher share of actives than the screen did.

What follows are molecules tested against Ephrin type-B receptor 4 (Homo sapiens) (UniProt P54760) (assay: blockers of EphB4 ligand binding – biochemical, TNYL-RAW peptide probe, fluorescence polarization, primary screen (AID 720;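 also: 0% = DMSO wells and 100% = excess unlabeled TNYL-RAW peptide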)). Conditions: EphB4 LBD / TNYL-RAW-Alexa532 peptide, at 7 µM, active compounds read high.
Ephrin type-B receptor 4 (Homo sapiens), sequence (P54760 whole entry, looked up, the tested form may be a part): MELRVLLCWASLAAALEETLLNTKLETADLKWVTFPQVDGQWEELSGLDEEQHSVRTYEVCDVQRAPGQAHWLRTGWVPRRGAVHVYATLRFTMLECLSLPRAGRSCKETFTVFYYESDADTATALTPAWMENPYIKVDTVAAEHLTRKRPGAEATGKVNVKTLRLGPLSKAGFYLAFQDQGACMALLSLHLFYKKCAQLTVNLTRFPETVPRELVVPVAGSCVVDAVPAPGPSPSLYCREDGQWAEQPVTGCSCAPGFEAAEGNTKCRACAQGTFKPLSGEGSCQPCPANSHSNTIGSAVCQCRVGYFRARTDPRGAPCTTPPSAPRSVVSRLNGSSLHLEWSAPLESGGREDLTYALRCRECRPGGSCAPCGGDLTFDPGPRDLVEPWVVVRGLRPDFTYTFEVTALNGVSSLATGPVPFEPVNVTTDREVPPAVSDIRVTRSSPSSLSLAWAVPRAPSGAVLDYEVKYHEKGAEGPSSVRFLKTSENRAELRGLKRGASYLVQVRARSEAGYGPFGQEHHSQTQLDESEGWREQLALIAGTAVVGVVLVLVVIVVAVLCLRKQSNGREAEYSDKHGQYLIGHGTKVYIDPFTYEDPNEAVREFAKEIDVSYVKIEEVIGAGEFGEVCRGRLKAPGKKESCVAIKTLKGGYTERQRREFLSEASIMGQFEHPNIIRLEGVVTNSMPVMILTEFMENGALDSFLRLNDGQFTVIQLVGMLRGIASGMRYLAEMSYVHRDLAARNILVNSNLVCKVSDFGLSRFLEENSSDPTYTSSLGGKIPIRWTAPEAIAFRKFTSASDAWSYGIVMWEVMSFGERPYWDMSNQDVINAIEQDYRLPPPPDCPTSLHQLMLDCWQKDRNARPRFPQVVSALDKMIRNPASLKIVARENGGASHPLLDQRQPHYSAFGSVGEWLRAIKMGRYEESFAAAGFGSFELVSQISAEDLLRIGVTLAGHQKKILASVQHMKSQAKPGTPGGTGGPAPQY

inhibition, inactive:
N=c1c2c3c(sc2nc2n1CCCCC2)CCCC3 6.43%
CCCCc1nnc(NC(=O)CSc2nc(C)cc(=O)[nH]2)s1 0.99%
O=S(=O)(c1ccc(Br)cc1)n1ccc2ccccc21 6.94%
Clc1ccc(COn2c(-c3ccc(Cl)cc3Cl)nc3ncccc32)cc1 1.17%
Nc1ccc(C(=O)OCC(=O)NC2CCCc3ccccc32)cc1[N+](=O)[O-] (configuration not stated) -2.7%
OC(COCCC12CC3CC(CC(C3)C1)C2)CN1CCCCC1 (configuration not stated) 2.92%
O=C(CN1CCN(c2ccc(Cl)cc2)CC1)N1CCCC1 4.82%
O=C(N/N=C/c1ccc(O)cc1)/C(=C/c1ccc([N+](=O)[O-])cc1)NC(=O)c1ccccc1 -1.89%
Cc1ccc(CCN2CC(C(=O)O)CC2=O)cc1 (configuration not stated) -3.41%
O=C1CSC(c2ccc(Cl)cc2)N1 (configuration not stated) -6.27%
Nc1nc(C23CC4CC(CC(C4)C2)C3)cs1 -1.67%
S=c1[nH]nc(CSCc2ccc(Cl)cc2Cl)n1-c1ccccc1 8.29%
O=C(Nc1cccc(NC(=O)c2ccco2)c1)c1cnccn1 -6.85%
COC(=O)Nc1sc2nc(C)cc(C)c2c1-n1cccc1 -5.41%
Cc1ccc(C(=O)c2c(NC(=O)c3ccncc3)sc3c2CCCC3)cc1 1.3%
O=C(Nc1ccccc1[N+](=O)[O-])C1C(c2ccccc2)=C1c1ccccc1 2.26%
O=C(CCC(=O)OCc1cccc(C(=O)Oc2ccccc2)c1)Nc1cccc2ccccc12 3.74%
COC(=O)Cc1cc(=O)oc2c(C)c(O)ccc12 -7.76%
CCN1CCC(=NNC(=O)c2ccc(C)c([N+](=O)[O-])c2)CC1 8.39%
CN(C)/C=C(/C(=O)c1ccc(Cl)cc1)S(=O)(=O)c1ccccc1 -11.6%
Cn1c(CO)cnc1SCc1ccccc1 3.71%
CCc1cccc2c(C=C(C#N)C#N)cn(CC(=O)N3CCCCC3)c12 -0.37%
Cc1ccc(NC(=O)C(C)c2cccc(C(=O)c3ccccc3)c2)cc1 (configuration not stated) -1.1%
Cc1[nH]n(-c2ccccc2)c(=O)c1CCOC(=O)c1ccc(C(F)(F)F)cc1 5.95%
COCCn1c(SCc2nc3cc(OC)c(OC)cc3c(=O)[nH]2)nnc1-c1ccncc1 5.33%
O=C(ON=C1CCN(S(=O)(=O)c2ccccc2)CC1)c1ccc(Cl)cc1 -2.79%
Cc1ccc(SCC(=O)NC(=O)NCc2ccco2)c(C)c1 -1.3%
CCOc1cc(NC(=O)c2cnccn2)c(OCC)cc1NC(=O)c1ccc(C)cc1 -6.39%
CC(C)CNC(=O)CC(c1ccccc1)c1c(O)ccc2ccccc12 (configuration not stated) 2.89%
CCCCOc1ccc(CSC(=N)N)cc1[N+](=O)[O-] -6.89%
CCC(C)(C(=O)NC1CCCCC1)N(C)C(=O)c1ccc2c(c1)OCO2 (configuration not stated) 3.83%
COc1ccc(/C(O)=C2\C(=O)C(=O)N(Cc3ccco3)C2c2ccc(OC)cc2OC)cc1 (configuration not stated) -7.3%
NC(=O)COc1ccc(/C=N/NC(=O)C2CCCN2S(=O)(=O)c2ccc(Cl)cc2)cc1 (configuration not stated) 0.72%
c1ccc(-c2ccnc3nc(-n4cccc4)nn23)cc1 -2.67%
CS(=O)(=O)N1CCN(c2cccc(Cl)n2)CC1 -3.22%
CCOc1cc2[nH]c(=O)n(CCC(=O)NCc3ccc(OC)cc3)c(=O)c2cc1OCC 7.75%
O=C(c1cc2sccc2n1Cc1ccc(F)cc1)N1CCc2ccccc21 4.78%
O=C(CSC1=Nc2ccccc2C2=NC(CC(=O)NCc3ccco3)C(=O)N12)NCc1ccco1 (configuration not stated) -6.96%
O=C(NCC(=O)N(Cc1cccs1)C(C(=O)NC1CCCCC1)c1ccco1)c1cccs1 (configuration not stated) -1.39%
COc1ccc2c(c1)C(C)=CC(C)(C)N2C(=O)Nc1ccccc1 6.35%
CCCc1nc2sc3c(c2c(=O)n1NC(=O)CCCl)CCCC3 2.57%
Cc1cccc(C)c1N1CCN(S(=O)(=O)N2CCOCC2)CC1 3.9%
CCCCNC(=O)CSc1nc2ccc(NC(=O)CSc3nnc(COc4ccccc4C)n3C)cc2s1 -4.14%
ONC(=Nc1ccc(Cl)cc1)c1ccccc1Cl -1.3%
O=C(COC(=O)c1n[nH]c2ccccc12)NCc1ccccc1 1.83%
CSc1cc(C)n(-c2ccccc2C)c(=S)c1C(C)=O -5.85%
COc1ccc(CC(NC(C)=O)C(=O)N2CCN(C(=O)Nc3cccc(Cl)c3)CC2)cc1OC (configuration not stated) -2.32%
CN(C)Cc1ccccc1C1(O)c2ccccc2CSc2ccccc21 (configuration not stated) 2.27%
O=c1c2ccccc2nc2n1C1(CCCCC1)Cc1ccccc1-2 6.44%
CCOC(=O)c1c(NC(=O)/C=C/c2ccco2)sc(C)c1C 0.57%
Cn1cnc([N+](=O)[O-])c1Nc1ccccc1O 2.1%
O=C(C1=C(O)C(=O)N(Cc2ccccc2)C1c1ccco1)c1ccco1 (configuration not stated) -8.37%
N/C(=N\OC(=O)c1cc(-c2ccccc2)nc2ccccc12)c1ccncc1 -5.76%
Cc1ccc2c(c1)-c1c(ssc1=S)C(C)(C)N2C(=O)CN1C(=O)c2ccccc2C1=O 10.6%
O=C(NCCc1ccccn1)c1cc(C(=O)C2CCCCC2)c[nH]1 1.78%
CCOC(=O)C1=C(c2ccccc2)O/C(=C(/C(=O)OC)C(F)(F)F)S1 -6.59%
COCCn1c(=S)[nH]c2cc(C(=O)NCCc3ccc(OC)c(OC)c3)ccc2c1=O -6.01%
COc1ccc(C2C(C(C)=O)=C(O)C(=O)N2Cc2cccnc2)cc1 (configuration not stated) 1.74%
O=C(CN1CCN(S(=O)(=O)c2ccc3ccccc3c2)CC1)NC(=O)NC1CCCCC1 5.63%
O=C(N/N=C\c1ccc(-c2ccc(Cl)c(Cl)c2)o1)C(=O)N1CCCC1 -0.37%
O=C1Nc2cc(Cl)c(Cl)cc2N(O)N1c1cc(Cl)cc(Cl)c1 2.41%
Cc1ccsc1/C=C1\SC(N2CCOCC2)=NC1=O -4.07%
COC(=O)c1cc(OC)ccc1-c1ccc(OC)cc1 -6.72%
Cc1cc(N)n2nc(-c3ccc(C(C)(C)C)cc3)cc2n1 -2.84%
CCn1cc(C(=O)N/N=C(/C)c2ccc(F)cc2)c(=O)c2cc(F)c(N3CCCC3)cc21 5.77%
COc1ccc(/C=C(/NC(=O)c2ccc(C)cc2)c2nc3ccccc3[nH]2)cc1OC -1.55%
COc1ccc(N(CC(=O)NC2CCCCC2)C(=O)CNC(=O)c2ccco2)c(OC)c1 0.8%
CC(=O)Oc1ccc(NC(=O)CCC2CCCCC2)c(C(=O)O)c1 4.49%
O=C(Cc1ccc(S(=O)(=O)N2CCOCC2)s1)NCCC(c1ccccc1)c1ccccc1 -2.3%
Cc1ccc(SC(=O)COc2ccc(C)c(C)c2)cc1 3.52%
CCOc1cc(C(=O)Nc2c(C)ccc3nsnc23)cc(OCC)c1OCC -8.62%
O=C(COc1ccc(Cl)cc1)N1CCN(S(=O)(=O)c2ccc(Cl)cc2)CC1 0.78%
O=[N+]([O-])c1ccccc1/C=N/n1c(COc2ccccc2)n[nH]c1=S 2.36%
O=C(Cn1ccc([N+](=O)[O-])n1)NCc1cccs1 -8.7%
C=CCOc1c2ccc(C(=O)N(CC)c3ccc(OC)cc3)cc2nn1C 0.66%
CC(=O)c1cccc(NC(=O)N2CCCC2C(=O)NCCC(C)C)c1 (configuration not stated) 3.74%
CCOC(=O)c1ccc2c(c1)nc(C)n2CC -0.83%
C=CCNC(=O)c1sc(SC)cc1-c1ccc(Cl)cc1 -2.13%
Cc1cc(=O)oc2cc(OC(C)C(=O)Nc3ccc(N4CCOCC4)cc3)ccc12 (configuration not stated) 8.06%
Cc1nc(NNC(=O)c2ccccc2)cc(-c2ccccc2)n1 8.09%
CC1=NN(C(C)C)C(=O)C1 -0.74%
Cc1ccc(NC2(C#N)C(=O)Nc3ccccc32)cc1 (configuration not stated) 0.9%
Cc1ccc(NC(=O)CSCC(=O)N2CCOCC2)cc1 1.18%
COC(=O)c1ccc(C2C(Oc3ccccc3C)C(=O)N2CCc2ccc(OC)c(OC)c2)cc1 (configuration not stated) -5.62%

inhibition, active:
CCC1CCCCN1C(=O)Nc1cccc(NC(=O)N2CCCCC2CC)c1 (configuration not stated) 16.1%
CCOc1cc(N2CCOCC2)c(OCC)cc1NC(=O)COc1cccc2cccnc12 17.3%
CN(C)c1nc2n(c(=O)n1)CCO2 17.6%
